Source: PubChem BioAssay AID1508600 (Functional Genomics Laboratory (NCATS/FGL), 2020)
Among all 53,000 sequences or so, about 3,700 (7%) were called active. The sample as a whole holds a higher share of actives than the screen did. Unmarked numbers belong to inactive results.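 Rule for the calls: active = gene knockdowns whose robust z-score for IL-1 alpha signal is at least 2 or at most -2, so actives lie on both sides; inactive = the rest.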

Test: Components of the Cytosolic LPS Sensing Pathway: Gene Identification via Genome-wide siRNA Screen;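 note: robust z of the log signal after scaling to non-targeting control siRNA wells of the plate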
Conditions: RAW264.7 macrophages, IL-1a HTRF, actives lie on both sides, screened at 100 nM (by protocol), cells primed 5 h with Pam3CSK4 first
Outline: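 Mouse macrophage line RAW264.7 is transfected with siRNA (100 nM final), grown 48h, primed with TLR ligand Pam3CSK4 5 h and given intracellular LipidA 24 h. IL-1a in supernatant is read by HTRF and viability by luminescence.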

Sequence	z-score
GGUUAAUAUUAGCAUCGUCTT against Zdhhc23	0.908
GGUUUUAGGAUCCUAGAAGTT against Ap1s1	0.957
GGAAUUCAUACCCUUGUUGTT against B3gnt5	-0.486
CCAAAAUAAGUGUGGUCAATT against Vstm2l	-0.623
CCUUGUAGUAAUAGGGAUGTT against Olfr116	0.681
CCCUCUUUACCAGUAUUACTT against Pla2g5	0.287
GGCAUGGAAUGAGCUUUUCTT against Nr2e3	3.83 (active)
GGGUAACUGGUUUGUAUGATT against Gm4814	1.34
GGACAUUCUCAAAUCUUGATT against Praf2	0.244
ACUUCACGAUGGAAAAAUUTT against Gm9732	-1.63
CGGGAUGACUACAAUCUGGTT against Ssbp3	-2.17 (active)
CCAACACUACCAGAGAACGTT against Pfkfb1	-0.808
GGUGUUCUUGAGCUGUGAGTT against Igfbp7	-2.32 (active)
GGCUCCAAGUCUACACAACTT against Dnajc6	2.82 (active)
GUAUGUUUGGGCUUAGCCUTT against Olfr1348	-1.21
CCCUUCUCCACCUGAGAGUTT against Orm3	-2.25 (active)
GGAAAAUGUUGAAGUGGAATT against Ndufa5	-0.805
GGAGCUGUUUUCUGUGAAGTT against Mrps2	0.0283
GCUGGUGUGUAACAUCAAUTT against Fut8	0.246
GCACCUGAAGACUAAUGUUTT against Gcnt2	0.509
GCAAGAUUCAGAGUGCAGCTT against Txlng	-1.09
GUAUCAUGACAGCUGUUUUTT against Olfr519	-0.254
CGUUUGAUACCAAAGAUUUTT against Onecut3	-1.12

Sequence	z-score
GGUCUUGGAUGCAAACGAUTT against Pcdhga2	0.518
GCAGUGAUCCAUGAGCCUATT against Eif5a	4.64 (active)
CCGCUUGCUCAUUGUAUCATT against Ruvbl2	-0.976
CCUAUUGAGUCAUCCAUCGTT against Utp25	-0.586
GCAAGUUAACCAGACCCAATT against Mro	0.709
GGACUAUCUUUAUGAUGUGTT against Ush1c	-0.164
CCAGAUUCCUCUUGGCCGATT against Spryd7	0.36
CCUCUGUCAGUUGGUUAACTT against Mon2	-2.33 (active)
GGAAUUAUCUGAGCCUGUGTT against Fam193b	-0.0725
GGAAUGGAACACAAAUAGCTT against Kdelr2	0.191
GGCCUUUAAGAGUUUCCAUTT against A230052G05Rik	2.1 (active)
GGAGAUCAUCCACUUCCAGTT against Dbh	2.06 (active)
GGCAUUUAAAACUCAUUGUTT against G6pdx	-1.47
GGGCCUGUACAUCUUCCAATT against Anpep	0.926
CCCUGAAACAAUGAAUACATT against Serpini1	0.325
CCGUCCAUUGCACUGGAUATT against Arntl2	0.024
GGGAUUUCGAGAGACUAGCTT against Dock9	-0.487
GGAUCUCUUUUUUCACAUGTT against Kcne2	0.605
GGAAAUUGUCAGGUCCUACTT against Rad50	2.94 (active)
GAUGUGUUAACUACACCGATT against Pyy	0.983
GGUCUUGCAUGUCUCUGAGTT against Lrrc47	-1.45
CCCAAGCCUACCUUACGAGTT against Hipk2	-1.67
GCUGUUUUAUCUCCAAUGGTT against Araf	1.73

Sequence	z-score
CCAGUAUAUUCUGAGGGUUTT against Isl1	0.374
GGUGGUGGAGAAGAUAGGATT against Pax8	-1.05
GGCCAUAGUCCUGUUCACCTT against Nr2f2	0.492
GGAUUGCAUUAGGAAAGAATT against Fancl	0.0536
GCAUUUGGAAUUUACCAUGTT against Wdr47	1.13
GGAGUAAUGAUAAGCCCUCTT against Tex264	-0.0637
GGAGAAAAUACAACUGUGATT against Ctrc	-1.05
CGGACUAUUGGAGACCAACTT against Gpsm2	2.16 (active)
CCACUGGUUCACCUAUAAUTT against Psma5	0.092
GGAACACAGAGGUAAAAGGTT against Olfr446	-2.66 (active)
GGCGUAUGCAGAAUUCUACTT against Cox6c	-0.0709
GGAGCUUCUUGACCUCGUGTT against Frmd4a	0.184
GGUCAUCAGUGAGCUGAAUTT against Rplp2	0.125
GGACUACCACAGCCUCUUCTT against Pxn	0.173
CCUCGACUUUUAUUUGGAUTT against Smg6	-0.0389
GGUUCUGAAGAUGGAGGUUTT against Ttbk2	1.22
GGGAGCUAGCAAAAUCGGATT against Eif4g3	0.714
GCCCUACCCUCAUCAUAAATT against Tmem94	-1.36
GGACUGACUGGCUUCAUUGTT against Atl2	-2.52 (active)
GCUGACUCCAUCCUAACAGTT against Cideb	-2.6 (active)
GGAGGACUGGGAAGAUCAUTT against Aqp5	0.152
GGUGAUGUAUAUUGAGUCUTT against Sdcbp2	0.149
GGACUCCAAGAUCAUGGUCTT against Pnck	1.07
